Measured values taken from PubChem BioAssay (EPA / NIEHS).
Activity calls are given as the source filed them. How the source made its calls: active means hit-call score of the fitted dose curve at least 0.9, where 1 is the maximum; inactive means score below 0.9.

Legend:
Settings in all cases: mRNA level, 48 h; actives raise or lower the signal
[1] = read-out: MicroRNA 122 (MIR122), gene 406906; experiment: LTEA_HepaRG_MIR122: Life Technologies and Expression Analysis (LTEA) Assay for MicroRNA 122 (MIR122) using HepaRG (AID 2283516); further: the transcript read is the microRNA miR-122
How it was run: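 Differentiated human HepaRG cells in serum-free induction medium exposed 48 h to 8 half-log concentrations from 100 uM in 0.5% DMSO, duplicate. MIR122 quantified by Fluidigm TaqMan qRT-PCR, normalised to ACTB, GAPDH, POLR2A; fold change fitted bidirectionally versus DMSO.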

[2] = read-out: matrix metalloproteinase-10 (MMP10), MMP10 (gene 4319); experiment: LTEA_HepaRG_MMP10: Life Technologies and Expression Analysis (LTEA) Assay for matrix metalloproteinase-10 (MMP10) using HepaRG (AID 2283517)
How it was run: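 Gain or loss of MMP10 mRNA is fitted relative to the 0.5% DMSO vehicle. The human hepatic line HepaRG receives a 48-hour serum-free exposure, in duplicate, with a maximum concentration of 100 uM.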

[3] = read-out: matrix metalloproteinase-3 (MMP3), MMP3 (gene 4314); experiment: LTEA_HepaRG_MMP3: Life Technologies and Expression Analysis (LTEA) Assay for matrix metalloproteinase-3 (MMP3) using HepaRG (AID 2283519)
How it was run: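 HepaRG, human; 48 h dosing, 8 conc. (max 100 uM, half-log), duplicate, 0.5% DMSO. Readout: MMP3 transcript by Fluidigm TaqMan qRT-PCR, ACTB/GAPDH/POLR2A-normalised. Gain or loss fitted vs DMSO.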

[4] = read-out: Paternally Expressed 10 (PEG10), PEG10 (gene 23089); experiment: LTEA_HepaRG_PEG10: Life Technologies and Expression Analysis (LTEA) Assay for Paternally Expressed 10 (PEG10) using HepaRG (AID 2283520)
How it was run: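 Differentiated HepaRG cells exposed 48 h in serum-free induction medium to eight half-log concentrations topping at 100 uM, 0.5% DMSO, in duplicate. PEG10 mRNA quantified by TaqMan qRT-PCR, normalized to ACTB, GAPDH and POLR2A; bidirectional fit versus DMSO.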

[5] = read-out: Nuclear factor NF-kappa-B p105 subunit (Homo sapiens) (UniProt P19838); experiment: LTEA_HepaRG_NFKB1: Life Technologies and Expression Analysis (LTEA) Assay for Nuclear Factor Kappa B Subunit 1 (NFKB1) using HepaRG (AID 2283521)
How it was run: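 Differentiated human HepaRG cells were exposed for 48 h in serum-free induction medium to eight concentrations (top 100 uM, half-log steps, 0.5% DMSO), in duplicate. NFKB1 mRNA was measured by TaqMan qRT-PCR, normalized to ACTB/GAPDH/POLR2A, and fitted bidirectionally against DMSO.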

[6] = read-out: Protein phosphatase 2A (PPP2R4), PTPA (gene 5524); experiment: LTEA_HepaRG_PPP2R4: Life Technologies and Expression Analysis (LTEA) Assay for Protein phosphatase 2A (PPP2R4) using HepaRG (AID 2283522)
How it was run: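 Differentiated human HepaRG cells in serum-free induction medium were exposed 48 h to 8 concentrations (top 100 µM, half-log steps, duplicate) in 0.5% DMSO. PPP2R4 mRNA was measured by TaqMan qRT-PCR, normalised to ACTB, GAPDH and POLR2A, and fitted bidirectionally versus DMSO.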

[7] = read-out: Phosphatase and tensin (PTEN), PTEN (gene 5728); experiment: LTEA_HepaRG_PTEN: Life Technologies and Expression Analysis (LTEA) Assay for Phosphatase and tensin (PTEN) using HepaRG (AID 2283523)
How it was run: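 Read-out is PTEN transcript level by multiplexed TaqMan qRT-PCR after 48 h chemical treatment of human HepaRG cultures in serum-free induction medium. Concentrations spanned 100 uM downward in half-log steps, 0.5% DMSO throughout; activity fitted in both directions against vehicle.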

[8] = read-out: solute carrier (SLC22A1), SLC22A1 (gene 6580); experiment: LTEA_HepaRG_SLC22A1: Life Technologies and Expression Analysis (LTEA) Assay for solute carrier (SLC22A1) using HepaRG (AID 2283524)
How it was run: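 HepaRG (human liver line), 48 h dosing in serum-free induction medium; 8 conc., half-log down from 100 uM, 0.5% DMSO vehicle, duplicates. Endpoint: SLC22A1 mRNA, qRT-PCR, housekeeping-normalized; gain/loss fit vs DMSO.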

[9] = read-out: Pyruvate Dehydrogenase Kinase 4 (PDK4), PDK4 (gene 5166); experiment: LTEA_HepaRG_PDK4: Life Technologies and Expression Analysis (LTEA) Assay for Pyruvate Dehydrogenase Kinase 4 (PDK4) using HepaRG (AID 2283525)
How it was run: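 In this multiplexed human HepaRG expression assay, cells are treated 48 h with test chemicals across an eight-point range starting at 100 uM. PDK4 mRNA changes, normalized to ACTB/GAPDH/POLR2A, are fitted in both directions relative to vehicle.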

MYC, MYC (gene 4609) = experiment: LTEA_HepaRG_MYC: Life Technologies and Expression Analysis (LTEA) Assay for MYC using HepaRG (AID 2283518)
How it was run: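 Differentiated human HepaRG cells, plated 48 h then switched to serum-free induction medium, were exposed in duplicate for 48 h to 8-point half-log series up to 100 uM in 0.5% DMSO. MYC mRNA measured by qRT-PCR, normalized to ACTB/GAPDH/POLR2A.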

Measured: AC50

Nuclear factor NF-kappa-B p105 subunit (Homo sapiens), sequence (P19838 whole entry, looked up): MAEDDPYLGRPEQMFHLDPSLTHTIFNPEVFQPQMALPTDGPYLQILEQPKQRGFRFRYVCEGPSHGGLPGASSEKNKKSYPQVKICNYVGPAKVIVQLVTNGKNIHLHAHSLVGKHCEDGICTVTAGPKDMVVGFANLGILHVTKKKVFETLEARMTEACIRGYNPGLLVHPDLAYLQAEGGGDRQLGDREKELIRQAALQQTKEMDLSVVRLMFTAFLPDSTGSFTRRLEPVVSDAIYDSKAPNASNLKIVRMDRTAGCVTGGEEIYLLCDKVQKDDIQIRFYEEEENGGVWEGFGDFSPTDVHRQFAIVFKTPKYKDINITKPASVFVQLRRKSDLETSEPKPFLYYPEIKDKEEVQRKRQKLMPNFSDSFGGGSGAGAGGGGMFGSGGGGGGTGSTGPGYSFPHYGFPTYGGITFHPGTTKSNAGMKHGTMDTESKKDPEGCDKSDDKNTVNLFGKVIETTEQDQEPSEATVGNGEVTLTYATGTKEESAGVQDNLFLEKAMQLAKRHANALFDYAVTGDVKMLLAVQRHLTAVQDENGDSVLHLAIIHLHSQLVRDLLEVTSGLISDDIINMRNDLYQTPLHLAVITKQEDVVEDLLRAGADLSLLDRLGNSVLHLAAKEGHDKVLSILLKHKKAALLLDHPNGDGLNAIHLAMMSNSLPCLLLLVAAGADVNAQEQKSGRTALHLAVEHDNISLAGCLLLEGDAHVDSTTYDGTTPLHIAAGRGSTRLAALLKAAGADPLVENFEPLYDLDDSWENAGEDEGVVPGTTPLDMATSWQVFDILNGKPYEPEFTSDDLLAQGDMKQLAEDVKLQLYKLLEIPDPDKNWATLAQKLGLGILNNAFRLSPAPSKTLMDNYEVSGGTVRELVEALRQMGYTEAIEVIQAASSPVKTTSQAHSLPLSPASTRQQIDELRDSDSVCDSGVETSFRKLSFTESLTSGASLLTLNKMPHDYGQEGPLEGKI

CC(C)(C)C(O)(CCc1ccc(Cl)cc1)Cn1cncn1 (stereo not drawn)
active: [1] 78.1 µM | [6] 50 µM | [8] 73.2 µM | [9] 80.9 µM
not listed: MYC, MYC (gene 4609)
inactive: all other assays above

CCN(CC)N=O
not listed: MYC, MYC (gene 4609)
inactive: all other assays above

O=C1CCCO1
active: [3] 83.1 µM | [7] 82.9 µM
not listed: [5]
inactive: all other assays above

Cc1cccc(N)c1N
active: [1] 50 µM | [4] 50 µM | [8] 47.4 µM
not listed: MYC, MYC (gene 4609)
inactive: all other assays above

CC(C)(OOC(C)(C)c1ccccc1)c1ccccc1
not listed: MYC, MYC (gene 4609)
inactive: all other assays above

Clc1ccc(Cl)c(Cl)c1
active: [4] 50 µM | [8] 20 µM
not listed: [5]
inactive: all other assays above

OCCOCCO
not listed: [5]
inactive: all other assays above

ClCCOCCCl
inactive: all assays above

CN(C)[C@@H]1C(=O)C(C(N)=O)=C(O)[C@@]2(O)C(=O)C3=C(O)c4c(O)cccc4[C@@](C)(O)[C@H]3C[C@@H]12
not listed: MYC, MYC (gene 4609)
inactive: all other assays above

c1ccc2c(c1)-c1cccc3cccc-2c13
active: [4] 50 µM
inactive: all other assays above

CNC(=O)Oc1cccc2c1OC(C)(C)C2
active: [9] 4.56 µM
not listed: [5]
inactive: all other assays above

COC(=O)c1ccccc1N
not listed: MYC, MYC (gene 4609)
inactive: all other assays above

CC(C)(C)OOC(C)(C)CCC(C)(C)OOC(C)(C)C
not listed: [5]
inactive: all other assays above

CCCSC(=O)N(CCC)CCC
not listed: MYC, MYC (gene 4609)
inactive: all other assays above

C[C@]12C=CC3=C4CCC(=O)C=C4CC[C@H]3[C@@H]1CC[C@@H]2O
active: [1] 69.6 µM | [4] 0.805 µM | [8] 41 µM
not listed: MYC, MYC (gene 4609)
inactive: all other assays above

Nc1cc(Cl)cc(C(=O)O)c1Cl
not listed: [5]
inactive: all other assays above

C[N+](C)(C)CC1CO1 (stereo not drawn)
not listed: [5] | MYC, MYC (gene 4609)
inactive: all other assays above

O=C(O)C1C2CCC(O2)C1C(=O)O (stereo not drawn)
inactive: MYC, MYC (gene 4609) | [6] | [7] | [9]
active: [1] 74.4 µM | [3] 27.7 µM | [4] 85.7 µM | [8] 70.7 µM

CCC[CH2][Sn]([Cl])([CH2]CCC)[CH2]CCC
active: [1] 12.8 µM | [2] 1.73 µM | [3] 1.87 µM | [5] 9.07 µM | [8] 1.49 µM
inactive: [4] | [6] | [7] | [9]

Clc1ccc(C(c2ccc(Cl)cc2)C(Cl)Cl)cc1
active: [8] 78.2 µM
not listed: MYC, MYC (gene 4609)
inactive: all other assays above

CC(C)(O)c1cnn2c(-c3ccc(F)c(-c4c(F)cccc4C#N)c3)cnc2n1
active: [1] 13.1 µM | [8] 9.92 µM
not listed: MYC, MYC (gene 4609)
inactive: all other assays above

ClC1=C(Cl)[C@]2(Cl)[C@H]3[C@H]([C@@H]4C=C[C@H]3C4)[C@@]1(Cl)C2(Cl)Cl
active: [8] 9.92 µM
not listed: [5] | MYC, MYC (gene 4609)
inactive: all other assays above

CC(C)COC(=O)c1ccccc1C(=O)OCC(C)C
not listed: [5] | MYC, MYC (gene 4609)
inactive: all other assays above

OCCCBr
not listed: MYC, MYC (gene 4609)
inactive: all other assays above

CCCCCCCCOC(=O)c1ccc(C(=O)OCCCCCCCC)c(C(=O)OCCCCCCCC)c1
not listed: MYC, MYC (gene 4609)
inactive: all other assays above

CN(C)c1ccccc1
not listed: [5] | MYC, MYC (gene 4609)
inactive: all other assays above

CS(=O)(=O)NC(=O)c1cc(Oc2ccc(C(F)(F)F)cc2Cl)ccc1[N+](=O)[O-]
active: [4] 31 µM | [9] 16 µM
not listed: [5] | MYC, MYC (gene 4609)
inactive: all other assays above

OCCCl
not listed: [5] | MYC, MYC (gene 4609)
inactive: all other assays above

CCCCCOC(=O)c1ccccc1C(=O)OCCCCC
not listed: MYC, MYC (gene 4609)
inactive: all other assays above

Oc1ccccc1Cl
not listed: MYC, MYC (gene 4609)
inactive: all other assays above

CO[C@@H]1[C@H](OC(=O)NC(=O)CCl)CC[C@]2(CO2)[C@H]1[C@@]1(C)O[C@@H]1CC=C(C)C
not listed: MYC, MYC (gene 4609)
inactive: all other assays above

CCCCCCCCCCCCCN1CC(C)OC(C)C1 (stereo not drawn)
not listed: [5] | MYC, MYC (gene 4609)
inactive: all other assays above

Nc1ccc(Cc2ccc(N)cc2)cc1
not listed: [3] | MYC, MYC (gene 4609)
inactive: all other assays above

Nc1ccc([N+](=O)[O-])cc1
not listed: MYC, MYC (gene 4609)
inactive: all other assays above

c1ccc(C2CO2)cc1 (stereo not drawn)
not listed: [5] | MYC, MYC (gene 4609)
inactive: all other assays above

O=C(Oc1ccc(Br)cc1)N1CCN2CCC1CC2
not listed: MYC, MYC (gene 4609)
inactive: all other assays above

[O-][Cl+]O
not listed: MYC, MYC (gene 4609)
inactive: all other assays above

COc1cc(C=O)cc2c1[C@H](COC(N)=O)[C@]1(OC(C)=O)ON2C[C@H]2[C@@H]1N2C(C)=O
active: [2] 1.58 µM | [3] 1.44 µM | [7] 29.9 µM | [8] 0.58 µM | [9] 95.3 µM
inactive: [1] | [4] | [6]

[Cl-].[Cl-].[Hg+2]
not listed: MYC, MYC (gene 4609)
inactive: all other assays above

CN(C)C(=O)Nc1ccc(Cl)cc1
not listed: MYC, MYC (gene 4609)
inactive: all other assays above

CCNS(=O)(=O)C(F)(F)C(F)(F)C(F)(F)C(F)(F)C(F)(F)C(F)(F)C(F)(F)C(F)(F)F
inactive: [2] | [3] | [6] | [7]
active: [1] 48.2 µM | [4] 15.5 µM | [8] 40.5 µM | [9] 30.4 µM

N#CC(Br)Br
not listed: [1] | MYC, MYC (gene 4609)
inactive: all other assays above

COC(=O)Nc1nc2ccccc2[nH]1
not listed: [5] | MYC, MYC (gene 4609)
inactive: all other assays above

Nc1ccc(N=Nc2ccccc2)cc1
active: [1] 18.1 µM | [4] 18.4 µM | [6] 21.1 µM | [7] 25 µM | [8] 13.6 µM | [9] 13.4 µM
inactive: [2] | [3]
